Screening data as filed in PubChem.
In the library only some 19% were active in any assay of this set; here they are far more common.
DT40 TDP1 no CPT: qHTS for Inhibitors of human tyrosyl-DNA phosphodiesterase 1 (TDP1): qHTS in cells in absence of CPT. DT40 Tdp1-/- hTDP1 cells, no CPT, ATP luminescence, 48 h. Potency, µM (top dose mostly 46.2 µM), for inactives: at the top dose activity change, negative = growth inhibition, actives largely listed as inhibitors. 420,000 compounds, 15% hits; note: potency is the fitted concentration of half-maximal effect; nearly all actives have a fitted effect of over 55% in size
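No-CPT arm: Tdp1-/-;hTDP1 DT40 cells (400/well) plus compounds, incubated ≥48 hr at 37 °C. Readout CellTiter-Glo luminescence.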
TDP1 cell CPT: DT40-hTDP1 cell growth loss with CPT; chicken DT40 Tdp1-/-;hTDP1 cells + 20 nM CPT, ATP luminescence, 48 h; Potency, µM (top dose mostly 46.2 µM), for the others: top-dose activity change, negative = growth inhibition, most hits filed as inhibitors; 420,000 compounds, 12% hits; AID 686979; note: potency is the fitted concentration of half-maximal effect; nearly all actives have a fitted effect of over 55% in size
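Chicken DT40 Tdp1-/- cells complemented with human TDP1, 400 cells/well, exposed to compounds plus 20 nM camptothecin for at least 48 h at 37 C; viability read as ATP content by CellTiter-Glo luminescence.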
ELG1 DNA repair: ELG1-dependent DNA repair inhibition; 330,000 compounds, 2.3% hits; AID 504467; Potency, µM (titrated, usually from 46.1 µM), for the others: at the highest dose activity change, negative = inhibition, actives largely listed as inhibitors; HEK293T ELG1-luciferase reporter, luminescence, 16 h; DNA damage induced by 5-fluorouridine; note: potency is the fitted concentration of half-maximal effect; nearly all actives have a fitted effect of over 55% in size
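HEK293T cells expressing luciferase-tagged ELG1 (2,000/well) received 5-Fluorouridine plus compound or DMSO for 16 hr at 37 °C. Luciferase was read by ONE-Glo luminescence after 30 min at room temperature.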
IL-1B inflam inh: inhibitors of inflammasome signaling (IL-1 beta secretion). 360,000 compounds, 4.7% hits. THP-1 LPS/ATP IL-1B secretion, AlphaLISA, 16 h; hits give low values. activity change, % at 57.5 µM. AID 743279; in the data active = activity change below about -50%; inconclusive = mostly about -30% to -49%
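THP-1 cells pretreated 1 hr with compounds (up to 57.5 uM final), then stimulated with LPS (250 ng/mL final) plus ATP (1.25 mM final); secreted IL-1B measured by AlphaLISA after 16 hr, decreased signal indicating inhibition.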
HT1080NT lethal: kills 2HG-producing HT-1080-NT fibrosarcoma cells. HT-1080-NT fibrosarcoma viability, CellTiter-Glo ATP luminescence, 48 h. Potency, µM (series often up to 46.1 µM), without a hit: at the highest dose activity, negative = less viability, actives largely listed as cytotoxic. 360,000 compounds, 1.6% hits;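 note: NT is the 2HG producing partner of a matched IDH1 knockdown line; potency is the fitted concentration of half-maximal effect; 0% = DMSO-treated cells and -100% = media-only wells without cells; nearly all actives have a fitted effect of over 55% in size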
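HT-1080-NT fibrosarcoma cells (2HG-overproducing), 750 cells/well in RPMI with 5% FBS, dosed after 2 h and incubated 48 h at 37C. CellTiter-Glo luminescence normalized to DMSO and no-cell wells; concentration-response curves fitted and classed.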
HT1080 IDH1KD tx: kills HT-1080 cells with IDH1 knockdown | HT-1080 IDH1 knockdown viability, ATP luminescence, 48 h | Potency, µM (highest dose often 46.1 µM), for inactives: top-dose activity, negative = toxicity, actives largely listed as cytotoxic | 360,000 compounds, 2% hits;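 note: potency is the fitted concentration of half-maximal effect; 0% = DMSO wells and -100% = cell-free medium wells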
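In this qHTS, HT-1080 cells depleted of IDH1 are exposed for 48 h at 37 °C to compound titrations. Toxicity is scored from CellTiter-Glo luminescence, with DMSO as full viability and medium alone as none.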
Active calls of the source: *. Unless noted, calls come from the whole dose curve; as a rule, active = well fitted curve in the direction sought with a large enough effect; inconclusive = small, poorly fitted or top-dose-only effect, or another doubt; inactive = no such curve, though single readings can be large; an effect the other way counts as inactive or inconclusive. Unless noted, % is set by controls: 0 for no effect and ±100 for the full control effect.

For COCc1ccc(CN2CCC(n3nccc3NC(=O)c3ccc4c(c3)OCO4)CC2)o1 the results were DT40 TDP1 no CPT -29.0%, TDP1 cell CPT inconclusive, IL-1B inflam inh -9.8, HT1080NT lethal -4.5% and HT1080 IDH1KD tx 4.7%.
`O=C(NC(c1ccc(F)cc1)c1ccc2ccccc2n1)C1CCN(Cc2cccc(C(F)(F)F)c2)CC1` (stereo unspecified) gave DT40 TDP1 no CPT 5.17µM*, TDP1 cell CPT 2.91µM*, IL-1B inflam inh -89.0*, HT1080NT lethal 6.51µM* and HT1080 IDH1KD tx 5.8µM*.
Screening CC(C)Oc1cc(O)c2c(=O)c(-c3ccc(O)cc3)coc2c1 returned DT40 TDP1 no CPT -27.2%, TDP1 cell CPT -6.3%, ELG1 DNA repair inconclusive, IL-1B inflam inh -7.9, HT1080NT lethal -4.6% and HT1080 IDH1KD tx 0.5%.
Screening CCc1ccccc1N(CC(=O)Nc1cccnc1)S(=O)(=O)c1ccccc1 returned DT40 TDP1 no CPT inconclusive, TDP1 cell CPT -9.6%, ELG1 DNA repair inconclusive, IL-1B inflam inh 10.2, HT1080NT lethal -1.5% and HT1080 IDH1KD tx 1.7%.
Screening CC1Cc2ccccc2N1CC(=O)Nc1ccc(Cl)c(S(=O)(=O)N(C)C)c1 (stereo unspecified) returned DT40 TDP1 no CPT -1.2%, TDP1 cell CPT 6.3%, ELG1 DNA repair 23.1µM*, IL-1B inflam inh 32.0, HT1080NT lethal 1.4% and HT1080 IDH1KD tx -0.5%.
For O=[N+]([O-])c1ccc(C2Nc3cccc4cccc(c34)N2)cc1 the results were DT40 TDP1 no CPT -23.0%, TDP1 cell CPT -16.5%, ELG1 DNA repair inconclusive, IL-1B inflam inh -0.7, HT1080NT lethal 1.9% and HT1080 IDH1KD tx 2.9%.
`C/C(CC1(O)C(=O)N(C)c2ccccc21)=N\O` (stereo unspecified) gave DT40 TDP1 no CPT -6.5%, TDP1 cell CPT -7.3%, ELG1 DNA repair -11.8%, IL-1B inflam inh -16.8, HT1080NT lethal 1.5% and HT1080 IDH1KD tx 1.3%.
For O=S(=O)(N(Cc1ccccc1)[C@H](CO)Cc1ccccc1)N(Cc1ccccc1)[C@H](CO)Cc1ccccc1 the results were DT40 TDP1 no CPT inconclusive, TDP1 cell CPT inconclusive, ELG1 DNA repair 14.4%, IL-1B inflam inh 2.6, HT1080NT lethal -5.2% and HT1080 IDH1KD tx -4.4%.
For Cc1cc(OCC(=O)Nc2ccc(-c3nc4cc(Cl)ccc4o3)cc2)cc(C)c1Cl the results were DT40 TDP1 no CPT -2.1% and TDP1 cell CPT 8.9%.
For COc1ccccc1NC(=O)c1c(Nc2ccccc2F)sc(C(=O)Nc2cccc(Cl)c2)c1N the results were DT40 TDP1 no CPT 25.9µM*, TDP1 cell CPT inconclusive, ELG1 DNA repair inconclusive, IL-1B inflam inh inconclusive, HT1080NT lethal 14.6µM* and HT1080 IDH1KD tx inconclusive.
For O=C(NC1CCCCC1)C(c1ccnc2ccccc12)n1c(=O)c(-c2cc3ccccc3[nH]2)nc2ccccc21 (stereo unspecified) the results were DT40 TDP1 no CPT 14.6µM*, TDP1 cell CPT inconclusive, IL-1B inflam inh -11.8, HT1080NT lethal inconclusive and HT1080 IDH1KD tx -25.1%.
For OC1CCCN(Cc2cn(Cc3ccccc3)nc2-c2cc3ccccc3o2)C1 (stereo unspecified) the results were DT40 TDP1 no CPT 18.4µM*, TDP1 cell CPT inconclusive, ELG1 DNA repair inconclusive, IL-1B inflam inh inconclusive, HT1080NT lethal -24.5% and HT1080 IDH1KD tx inconclusive.
For CCOCCn1ccc2c(OCC(=O)Nc3ccccc3OC)cccc2c1=O the results were DT40 TDP1 no CPT inconclusive, TDP1 cell CPT inconclusive, ELG1 DNA repair inconclusive, IL-1B inflam inh -60.0*, HT1080NT lethal inconclusive and HT1080 IDH1KD tx -22.8%.
`CC(C)(C)c1ccccc1NC(=S)NC1CCCCC1` gave DT40 TDP1 no CPT 18.4µM*, TDP1 cell CPT inconclusive, ELG1 DNA repair -17.3%, IL-1B inflam inh 2.3, HT1080NT lethal 11.4% and HT1080 IDH1KD tx -0.6%.
COc1ccc(CNC(=S)Nc2cccc(F)c2)cc1 was read as DT40 TDP1 no CPT 4.9%, TDP1 cell CPT 8.9%, ELG1 DNA repair -3.5%, IL-1B inflam inh -3.9, HT1080NT lethal -2.3% and HT1080 IDH1KD tx 5.8%.
Screening CCOc1ccccc1C1CC(=O)NC(C)=C1C(=O)OC1CCCCCC1 (stereo unspecified) returned DT40 TDP1 no CPT 16.4µM* and TDP1 cell CPT 20.6µM*.
O=C(Cc1cccc([N+](=O)[O-])c1)Nc1ccccc1 was read as DT40 TDP1 no CPT 1.5%, TDP1 cell CPT 5.0%, IL-1B inflam inh -6.7, HT1080NT lethal 2.3% and HT1080 IDH1KD tx 0.6%.
Screening Cc1cc(C)c(S(=O)(=O)NCc2ccc3c(c2)CCN3C(=O)c2ccccc2)c(C)c1 returned DT40 TDP1 no CPT 10.3µM* and TDP1 cell CPT 14.6µM*.
Screening COc1ccc(SC[C@H](Cc2ccccc2)N2CCN(C)CCC2=O)cc1 returned DT40 TDP1 no CPT inconclusive, TDP1 cell CPT inconclusive, ELG1 DNA repair 10.2%, IL-1B inflam inh -15.4, HT1080NT lethal 0.0% and HT1080 IDH1KD tx -5.5%.
`CC(C)(C)c1cc(/C=C(\C#N)C(N)=S)cc(C(C)(C)C)c1O` gave DT40 TDP1 no CPT 0.708µM* and TDP1 cell CPT 0.562µM*.
Nc1ccnc(Oc2ccc(F)cc2)c1 was read as DT40 TDP1 no CPT -3.1%, TDP1 cell CPT 20.1%, ELG1 DNA repair inconclusive, IL-1B inflam inh 3.9, HT1080NT lethal inconclusive and HT1080 IDH1KD tx 10.5%.
For CCCCC[C@H](C)N1C[C@H](COCc2ccccc2)Oc2cc(N3CCC[C@@H]3COC)ccc2S1(=O)=O the results were DT40 TDP1 no CPT inconclusive, TDP1 cell CPT inconclusive, IL-1B inflam inh 0.0, HT1080NT lethal 0.9% and HT1080 IDH1KD tx -2.0%.
For COCCNc1cc(C)nc2c(-c3ccccc3OC)c(C)nn12 the results were DT40 TDP1 no CPT -11.4%, TDP1 cell CPT -3.9%, ELG1 DNA repair 0.8%, IL-1B inflam inh 28.9, HT1080NT lethal 14.3% and HT1080 IDH1KD tx -0.6%.
Cc1ccccc1C(=O)NCC(c1ccco1)N1CCc2ccccc2C1 (stereo unspecified) was read as DT40 TDP1 no CPT inconclusive, TDP1 cell CPT inconclusive, ELG1 DNA repair 8.0%, IL-1B inflam inh -2.9, HT1080NT lethal 0.8% and HT1080 IDH1KD tx -0.3%.
